# Data taken from PubChem BioAssay (EPA / NIEHS).
# Active and inactive are the calls of the source. Rule for the calls: active = hit-call score of the fitted dose curve at least 0.9, where 1 is the maximum; inactive = score below 0.9.
# What was measured:
# [1] = ATG_GLI_CIS: Attagene CIS-FACTORIAL HepG2 Assay for human Zinc Finger Protein GLI1 (AID 2282945); details: HepG2, Attagene cis-factorial reporter mRNA, GLI element; actives raise or lower the signal
# In short: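 Bidirectional curve fits relative to DMSO, using reporter mRNA levels from RT-PCR plus capillary electrophoresis. Cells were HepG2 transiently carrying cis-regulated reporter constructs, harvested 24 h after dosing.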
# [2] = biological target: Bile acid receptor (Homo sapiens) (UniProt Q96RI1); test: ATG_IR1_CIS: Attagene CIS-FACTORIAL HepG2 Assay for human Nuclear Receptor Subfamily 1 Group H Member 4 (NR1H4), IR1 submotif (AID 2282946); details: IR1 reporter transcription, actives raise or lower the signal
# In short: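 HepG2 cells transiently transfected with multiplexed cis-element reporter units read endogenous transcription factor activity. After 24 h compound exposure, reporter mRNA was quantified by RT-PCR, fluorescent labelling, HpaI digestion and capillary electrophoresis; bidirectional fitting versus DMSO baseline.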
# [3] = ATG_GRE_CIS: Attagene CIS-FACTORIAL HepG2 Assay for human Glucocorticoid Response Elements (GRE) (AID 2282947); details: HepG2 GRE cis-reporter, Attagene multiplex mRNA; actives raise or lower the signal
# In short: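 Reporter transcripts read by RT-PCR with capillary electrophoresis fluorescence after a 24 h chemical exposure of HepG2 cells transiently transfected with multiple cis-element reporter units. Gain or loss fitted against DMSO.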
# [4] = ATG_ISRE_CIS: Attagene CIS-FACTORIAL HepG2 Assay for human Interferon Regulatory Factor 1 (IRF1) binding to an Interferon-Stimulated Response Element (ISRE) (AID 2282948); details: HepG2 ISRE cis-reporter (Attagene), mRNA transcription readout; actives raise or lower the signal
# In short: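 Signal reflects induction or loss of ISRE-linked reporter mRNA in transiently transfected HepG2 cells after a 24 h treatment, detected by fluorescent RT-PCR fragments on capillary electrophoresis and normalised to DMSO.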
# [5] = ATG_M_32_CIS: Attagene CIS-FACTORIAL HepG2 Assay for M32 Transcription Factor (Internal Marker) (AID 2282949); details: HepG2 Attagene cis-factorial M32 reporter, mRNA; actives raise or lower the signal;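 note: background control marker of the multiplexed CIS panel rather than a real target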
# In short: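 HepG2 transfectants (cis-regulated reporter transcription units) dosed 24 h. Reporter mRNA by RT-PCR plus CE, analysed as gain or loss relative to DMSO.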
# [6] = ATG_M_06_CIS: Attagene CIS-FACTORIAL HepG2 Assay for M06 Transcription Factor (Internal Marker) (AID 2282950); details: HepG2 Attagene CIS-FACTORIAL M06 internal marker reporter; actives raise or lower the signal
# In short: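 Cells (HepG2, transiently carrying cis-driven reporter units) receive chemical for 24 h before RNA isolation. Reporter cDNA is PCR-amplified, FAM-labelled by primer extension, HpaI-digested and sized on a capillary analyser.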
# [7] = biological target: Hypoxia-inducible factor 1-alpha (Homo sapiens) (UniProt Q16665); test: ATG_HIF1a_CIS: Attagene CIS-FACTORIAL HepG2 Assay for human Hypoxia Inducible Factor 1 (HIF1A) (AID 2282951); details: HepG2 Attagene cis-factorial HIF1a reporter transcription; actives raise or lower the signal
# In short: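 Endogenous-TF cis reporter readout, human HepG2 cells, 24 h incubation; mRNA detected via RT-PCR and capillary electrophoresis fluorescence; DMSO-normalised bidirectional fitting.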
# [8] = biological target: Heat shock factor protein 1 (Homo sapiens) (UniProt Q00613); test: ATG_HSE_CIS: Attagene CIS-FACTORIAL HepG2 Assay for human Heat Shock Transcription Factor 1 (HSE) (AID 2282953); details: HepG2 HSE cis-reporter, Attagene RNA transcription; actives raise or lower the signal
# In short: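 Liver-derived HepG2 cells carry transiently introduced multiple reporter units governed by cis promoters. Reporter RNA measured 24 h post-dose through reverse transcription, PCR amplification, fluorescent labelling and capillary electrophoresis, normalised to DMSO.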
# [9] = ATG_MRE_CIS: Attagene CIS-FACTORIAL HepG2 Assay for human Metal Responsive Element (MRE) (AID 2282954); details: HepG2 MRE cis-reporter transcription, Attagene multiplex; actives raise or lower the signal
# In short: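 Endogenous MRE-dependent transcription read as reporter mRNA in transiently transfected human HepG2 cells at 24 h. RNA reverse-transcribed, PCR-amplified, labelled and resolved by capillary electrophoresis; gain or loss relative to DMSO.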
# [10] = ATG_PBREM_CIS: Attagene CIS-FACTORIAL HepG2 Assay for human Phenobarbital-responsive Enhancer Module (PBREM) (AID 2282955); details: HepG2 PBREM cis-reporter, Attagene multiplexed transcription; actives raise or lower the signal
# In short: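 Readout: reporter mRNA, fluorescent RT-PCR fragments separated by capillary electrophoresis. System: HepG2 transiently transfected with cis-regulated reporter units. Exposure: 24 h. Analysis: bidirectional, DMSO baseline.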
# [11] = biological target: Paired box protein Pax-6 (Homo sapiens) (UniProt P26367); test: ATG_Pax6_CIS: Attagene CIS-FACTORIAL HepG2 Assay for human Paired Box 6 (PAX6) (AID 2282956); details: HepG2 CIS-FACTORIAL PAX6 reporter transcription, RNA readout; actives raise or lower the signal
# In short: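 Values derive from bidirectional curve fitting of reporter mRNA signal relative to DMSO. HepG2 cells bearing transfected cis-regulated MRTUs were exposed for 24 h; transcripts were read by RT-PCR and capillary electrophoresis.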
# [12] = ATG_PXRE_CIS: Attagene CIS-FACTORIAL HepG2 Assay for human Pregnane X Receptor Element (PXRE) (AID 2282957); details: HepG2 Attagene CIS-FACTORIAL PXRE reporter, mRNA; actives raise or lower the signal
# In short: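 Endogenous transcription factor activity in HepG2 was gauged through induction of reporter mRNA driven by a cis-regulating promoter element, sampled 24 h post-treatment. Activity was fitted in both directions against DMSO negative control.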
# [13] = ATG_PPRE_CIS: Attagene CIS-FACTORIAL HepG2 Assay for human Peroxisome Proliferator-activated Response Element (PPRE) (AID 2282958); details: HepG2 PPRE cis-element reporter, Attagene transcription factor profiling; actives raise or lower the signal
# In short: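 After human HepG2 hepatoma cells were transiently transfected with cis-promoter reporter constructs, they were exposed to test chemicals for 24 hours. Reporter RNA was then reverse-transcribed, PCR-amplified, FAM-labeled, HpaI-digested and quantified by capillary electrophoresis.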
# [14] = ATG_RORE_CIS: Attagene CIS-FACTORIAL HepG2 Assay for human RAR-related Orphan Receptor Element (RORE) (AID 2282959); details: HepG2 Attagene cis-factorial RORE reporter, mRNA; actives raise or lower the signal
# In short: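 Measured here: transcript induction of a cis-regulated reporter in HepG2 cells transiently transfected via FuGene 6. After 24 h, RNA was processed by RT-PCR and fluorescent capillary electrophoresis; DMSO defined baseline activity.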
# [15] = ATG_Sox_CIS: Attagene CIS-FACTORIAL HepG2 Assay for human SRY-box transcription factor (SOX) (AID 2282960); details: HepG2 Attagene cis-factorial SOX reporter, mRNA; actives raise or lower the signal
# In short: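 Using transiently transfected HepG2 cells, reporter transcription driven by cis elements was assessed 24 h after dosing. Signal was fluorescence of capillary-separated RT-PCR products, with DMSO defining baseline activity.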
# [16] = biological target: Transcription factor Sp1 (Homo sapiens) (UniProt P08047); test: ATG_Sp1_CIS: Attagene CIS-FACTORIAL HepG2 Assay for human Specificity Protein 1 (Sp1) (AID 2282961); details: HepG2 Sp1 cis-reporter transcription, actives raise or lower the signal
# In short: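 After transient transfection of HepG2 cells with cis-promoter reporter units and 24 h chemical treatment, reporter transcripts were quantified by RT-PCR and capillary electrophoresis fluorescence. Gain- and loss-of-signal fitted against DMSO.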
# [17] = ATG_SREBP_CIS: Attagene CIS-FACTORIAL HepG2 Assay for human Sterol Regulatory Element Binding (SREBP) (AID 2282962); details: HepG2 Attagene cis-factorial SREBP reporter, mRNA; actives raise or lower the signal
# In short: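 Values derive from bidirectional curve fitting with DMSO as baseline. The underlying measurement is reporter mRNA from cis-element-regulated units in transiently transfected HepG2, quantified by RT-PCR and capillary electrophoresis after 24 h exposure.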
# [18] = biological target: Signal transducer and activator of transcription 3 (Homo sapiens) (UniProt P40763); test: ATG_STAT3_CIS: Attagene CIS-FACTORIAL HepG2 Assay for human Signal Transducer and Activator of Transcription 3 (STAT3) (AID 2282963); details: HepG2, Attagene cis-factorial STAT3 reporter transcription; actives raise or lower the signal
# In short: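 Readout is reporter transcript quantified by RT-PCR and capillary electrophoresis, with 6-FAM primer extension and HpaI digestion. Total RNA is taken 24 h after dosing transiently transfected HepG2 carrying cis-regulated reporter units. Bidirectional fit against DMSO.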
# [19] = ATG_TA_CIS: Attagene CIS-FACTORIAL HepG2 Assay for human TA Basal Promoter (AID 2282964); details: HepG2 Attagene CIS-factorial TA basal promoter reporter; actives raise or lower the signal
# In short: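 Background internal-marker endpoint from a 52-component HepG2 cis-reporter panel. Cells treated 24 h; reporter transcripts quantified via RT-PCR and CE fluorescence against DMSO baseline.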
# [20] = biological target: Hepatocyte nuclear factor 6 (Homo sapiens) (UniProt Q9UBC0); test: ATG_HNF6_CIS: Attagene CIS-FACTORIAL HepG2 Assay for human Hepatocyte Nuclear Factor 6 (HNF6) (AID 2282952); details: HepG2 Attagene cis-factorial HNF6 reporter transcription; actives raise or lower the signal
# In short: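 Endogenous transcription factor activity in human HepG2 liver cells was captured through cis-regulated reporter constructs. After 24 h treatment, reporter mRNA was measured by RT-PCR with capillary electrophoresis, and activity was fitted in both directions relative to DMSO.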
# Sequence of Heat shock factor protein 1 (Homo sapiens) (Q00613 whole entry, looked up): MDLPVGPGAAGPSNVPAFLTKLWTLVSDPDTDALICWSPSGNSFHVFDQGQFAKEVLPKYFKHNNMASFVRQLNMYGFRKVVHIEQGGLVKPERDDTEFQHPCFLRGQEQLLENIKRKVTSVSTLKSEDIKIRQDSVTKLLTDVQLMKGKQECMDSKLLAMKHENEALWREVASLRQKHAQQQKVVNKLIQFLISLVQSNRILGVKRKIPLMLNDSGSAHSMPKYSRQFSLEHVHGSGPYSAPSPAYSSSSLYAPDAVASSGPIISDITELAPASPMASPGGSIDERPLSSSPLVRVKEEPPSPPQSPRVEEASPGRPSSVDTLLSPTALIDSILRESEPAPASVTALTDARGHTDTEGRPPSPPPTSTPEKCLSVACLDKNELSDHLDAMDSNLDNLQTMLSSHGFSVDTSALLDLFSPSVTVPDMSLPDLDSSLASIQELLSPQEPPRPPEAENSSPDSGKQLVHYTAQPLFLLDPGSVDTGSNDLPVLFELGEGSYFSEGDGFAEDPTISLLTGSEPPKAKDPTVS
# Sequence of Bile acid receptor (Homo sapiens) (Q96RI1 whole entry, looked up): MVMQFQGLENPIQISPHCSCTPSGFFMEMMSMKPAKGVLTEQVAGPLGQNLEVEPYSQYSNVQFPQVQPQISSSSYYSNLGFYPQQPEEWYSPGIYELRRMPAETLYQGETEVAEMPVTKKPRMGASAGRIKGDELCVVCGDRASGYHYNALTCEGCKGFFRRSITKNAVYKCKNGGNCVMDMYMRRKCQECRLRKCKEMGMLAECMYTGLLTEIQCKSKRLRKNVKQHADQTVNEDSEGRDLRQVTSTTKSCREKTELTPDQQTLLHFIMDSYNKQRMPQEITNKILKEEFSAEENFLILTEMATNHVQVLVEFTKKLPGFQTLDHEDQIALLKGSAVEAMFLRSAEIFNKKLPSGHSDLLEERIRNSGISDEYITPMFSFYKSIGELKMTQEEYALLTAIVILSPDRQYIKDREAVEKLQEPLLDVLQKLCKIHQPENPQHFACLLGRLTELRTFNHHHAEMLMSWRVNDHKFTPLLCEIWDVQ
# Sequence of Hypoxia-inducible factor 1-alpha (Homo sapiens) (Q16665 whole entry, looked up): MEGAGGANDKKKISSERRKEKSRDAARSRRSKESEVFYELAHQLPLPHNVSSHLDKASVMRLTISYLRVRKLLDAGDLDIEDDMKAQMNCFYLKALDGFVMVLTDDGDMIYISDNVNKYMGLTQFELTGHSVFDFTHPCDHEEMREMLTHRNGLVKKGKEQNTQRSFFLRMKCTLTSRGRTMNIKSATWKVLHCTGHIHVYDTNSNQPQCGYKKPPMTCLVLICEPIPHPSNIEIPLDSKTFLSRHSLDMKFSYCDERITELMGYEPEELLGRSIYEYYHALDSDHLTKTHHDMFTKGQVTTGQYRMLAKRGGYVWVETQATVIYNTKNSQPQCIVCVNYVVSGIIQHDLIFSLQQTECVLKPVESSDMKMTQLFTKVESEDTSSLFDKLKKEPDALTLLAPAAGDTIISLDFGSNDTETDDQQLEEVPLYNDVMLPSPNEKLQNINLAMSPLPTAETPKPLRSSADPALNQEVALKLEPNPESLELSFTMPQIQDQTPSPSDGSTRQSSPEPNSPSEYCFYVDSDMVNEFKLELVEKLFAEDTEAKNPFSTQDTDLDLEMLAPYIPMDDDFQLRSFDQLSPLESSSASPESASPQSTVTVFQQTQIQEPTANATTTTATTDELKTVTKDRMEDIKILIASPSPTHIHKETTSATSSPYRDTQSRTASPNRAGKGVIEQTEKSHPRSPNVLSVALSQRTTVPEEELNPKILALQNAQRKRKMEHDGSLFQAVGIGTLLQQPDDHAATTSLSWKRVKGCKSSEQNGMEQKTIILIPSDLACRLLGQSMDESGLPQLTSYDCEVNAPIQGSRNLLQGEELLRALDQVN
# Sequence of Transcription factor Sp1 (Homo sapiens) (P08047 whole entry, looked up): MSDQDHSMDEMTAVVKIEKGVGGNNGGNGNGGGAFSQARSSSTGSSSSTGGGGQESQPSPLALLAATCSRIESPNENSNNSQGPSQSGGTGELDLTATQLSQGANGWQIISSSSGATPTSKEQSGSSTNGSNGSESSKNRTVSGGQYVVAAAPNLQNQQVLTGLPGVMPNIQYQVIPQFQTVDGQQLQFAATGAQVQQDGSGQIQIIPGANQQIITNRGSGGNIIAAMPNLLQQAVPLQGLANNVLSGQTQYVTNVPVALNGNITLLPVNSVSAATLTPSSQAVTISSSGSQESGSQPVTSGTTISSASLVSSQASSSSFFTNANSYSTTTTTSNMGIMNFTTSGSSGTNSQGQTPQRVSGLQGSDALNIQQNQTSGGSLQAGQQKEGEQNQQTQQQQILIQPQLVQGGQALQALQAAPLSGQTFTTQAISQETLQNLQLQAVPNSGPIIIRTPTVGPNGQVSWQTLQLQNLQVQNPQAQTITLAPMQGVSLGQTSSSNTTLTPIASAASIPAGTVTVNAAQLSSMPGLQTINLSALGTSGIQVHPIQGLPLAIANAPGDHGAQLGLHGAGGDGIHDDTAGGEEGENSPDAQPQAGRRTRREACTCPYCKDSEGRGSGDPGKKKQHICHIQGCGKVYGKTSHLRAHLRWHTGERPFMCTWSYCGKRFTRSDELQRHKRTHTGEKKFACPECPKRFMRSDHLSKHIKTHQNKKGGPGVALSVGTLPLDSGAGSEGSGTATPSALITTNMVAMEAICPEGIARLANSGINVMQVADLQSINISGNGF
# Sequence of Paired box protein Pax-6 (Homo sapiens) (P26367 whole entry, looked up): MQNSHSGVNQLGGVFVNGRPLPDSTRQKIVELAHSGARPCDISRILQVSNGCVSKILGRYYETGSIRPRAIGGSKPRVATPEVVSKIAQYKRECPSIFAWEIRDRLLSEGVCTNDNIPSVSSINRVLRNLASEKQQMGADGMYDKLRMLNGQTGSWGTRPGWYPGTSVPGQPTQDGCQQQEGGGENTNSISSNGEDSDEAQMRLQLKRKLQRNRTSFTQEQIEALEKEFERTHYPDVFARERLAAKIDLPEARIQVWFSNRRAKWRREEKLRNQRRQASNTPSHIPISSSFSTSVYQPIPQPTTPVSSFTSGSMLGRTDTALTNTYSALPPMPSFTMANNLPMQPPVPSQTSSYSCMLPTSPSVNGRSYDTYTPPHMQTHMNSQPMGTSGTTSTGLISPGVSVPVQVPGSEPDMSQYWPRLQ
# Sequence of Signal transducer and activator of transcription 3 (Homo sapiens) (P40763 whole entry, looked up): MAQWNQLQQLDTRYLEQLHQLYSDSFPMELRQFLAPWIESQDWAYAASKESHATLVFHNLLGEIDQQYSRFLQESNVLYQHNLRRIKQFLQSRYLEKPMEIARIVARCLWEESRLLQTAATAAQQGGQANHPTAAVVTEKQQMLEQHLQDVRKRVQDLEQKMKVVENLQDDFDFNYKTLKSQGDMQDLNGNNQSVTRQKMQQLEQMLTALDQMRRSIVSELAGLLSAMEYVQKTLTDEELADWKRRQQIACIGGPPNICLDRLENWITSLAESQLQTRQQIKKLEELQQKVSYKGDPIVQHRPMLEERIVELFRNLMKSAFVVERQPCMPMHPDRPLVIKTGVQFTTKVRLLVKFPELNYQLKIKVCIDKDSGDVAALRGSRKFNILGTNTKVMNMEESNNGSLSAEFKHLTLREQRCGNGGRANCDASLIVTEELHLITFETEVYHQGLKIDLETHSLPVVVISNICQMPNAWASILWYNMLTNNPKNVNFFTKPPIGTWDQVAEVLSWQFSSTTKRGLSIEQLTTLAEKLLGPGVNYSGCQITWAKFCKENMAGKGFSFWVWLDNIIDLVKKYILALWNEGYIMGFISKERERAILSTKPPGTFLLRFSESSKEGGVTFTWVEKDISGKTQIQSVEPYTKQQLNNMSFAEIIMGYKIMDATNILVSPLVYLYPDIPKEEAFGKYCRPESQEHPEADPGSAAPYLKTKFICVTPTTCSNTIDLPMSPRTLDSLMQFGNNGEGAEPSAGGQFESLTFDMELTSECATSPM
# Sequence of Hepatocyte nuclear factor 6 (Homo sapiens) (Q9UBC0 whole entry, looked up): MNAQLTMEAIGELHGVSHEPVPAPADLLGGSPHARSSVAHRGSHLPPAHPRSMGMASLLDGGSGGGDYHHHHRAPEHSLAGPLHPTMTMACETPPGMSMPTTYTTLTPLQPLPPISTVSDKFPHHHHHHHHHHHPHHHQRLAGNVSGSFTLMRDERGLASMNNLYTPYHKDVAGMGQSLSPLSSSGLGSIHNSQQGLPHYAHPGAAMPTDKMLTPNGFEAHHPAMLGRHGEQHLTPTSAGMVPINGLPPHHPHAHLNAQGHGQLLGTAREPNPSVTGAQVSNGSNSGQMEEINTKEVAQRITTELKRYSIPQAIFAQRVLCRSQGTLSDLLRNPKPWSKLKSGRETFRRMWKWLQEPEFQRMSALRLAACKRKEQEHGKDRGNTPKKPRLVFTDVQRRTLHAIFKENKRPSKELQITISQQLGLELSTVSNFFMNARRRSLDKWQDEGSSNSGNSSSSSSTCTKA
smiles,measurement,setting,value
CC(C)(C)OOC(C)(C)C,outcome,[1],inactive
same,outcome,[2],inactive
same,outcome,[3],inactive
same,outcome,[4],inactive
same,outcome,[5],inactive
same,outcome,[6],inactive
same,outcome,[7],inactive
same,outcome,[8],inactive
same,outcome,[9],inactive
same,outcome,[10],inactive
same,outcome,[11],inactive
same,outcome,[12],inactive
same,outcome,[13],inactive
same,outcome,[14],inactive
same,outcome,[15],inactive
same,outcome,[16],inactive
same,outcome,[17],inactive
same,outcome,[18],inactive
same,outcome,[19],inactive
CC(Cc1ccc(OCC(=O)O)cc1)NCC(O)c1csc(C(F)(F)F)n1 (stereo not given),outcome,[1],inactive
same,outcome,[3],inactive
same,outcome,[4],inactive
same,outcome,[5],inactive
same,outcome,[6],inactive
same,outcome,[7],inactive
same,outcome,[8],inactive
same,outcome,[9],inactive
same,outcome,[11],inactive
same,outcome,[12],inactive
same,outcome,[14],inactive
same,outcome,[15],inactive
same,outcome,[16],inactive
same,outcome,[17],inactive
same,outcome,[18],inactive
same,outcome,[19],inactive
Cc1ccc([N+](=O)[O-])cc1C,outcome,[1],inactive
same,outcome,[2],inactive
same,outcome,[4],inactive
same,outcome,[5],inactive
same,outcome,[6],inactive
same,outcome,[7],inactive
same,outcome,[20],inactive
same,outcome,[8],inactive
same,outcome,[9],inactive
same,outcome,[10],inactive
same,outcome,[11],inactive
same,outcome,[12],inactive
same,outcome,[13],inactive
same,outcome,[14],inactive
same,outcome,[15],inactive
same,outcome,[16],inactive
same,outcome,[17],inactive
same,outcome,[18],inactive
same,outcome,[19],inactive
CN(C)C(=O)Cl,outcome,[1],inactive
same,outcome,[3],inactive
same,outcome,[4],inactive
same,outcome,[5],inactive
same,outcome,[6],inactive
same,outcome,[7],inactive
same,outcome,[20],inactive
same,outcome,[8],inactive
same,outcome,[9],inactive
same,outcome,[10],inactive
same,outcome,[11],inactive
same,outcome,[12],inactive
same,outcome,[13],inactive
same,outcome,[14],inactive
same,outcome,[15],inactive
same,outcome,[16],inactive
same,outcome,[17],inactive
same,outcome,[18],inactive
same,outcome,[19],inactive
Nc1cc2c3c(c1)C(c1ccccc1)=N[C@@H](NC(=O)c1cccnc1)C(=O)N3CC2,outcome,[1],inactive
same,outcome,[3],inactive
same,outcome,[4],inactive
same,outcome,[5],inactive
same,outcome,[6],inactive
same,outcome,[7],inactive
same,outcome,[8],inactive
same,AC50,[9],71.5 µM (active)
same,outcome,[11],inactive
same,AC50,[12],26.5 µM (active)
same,outcome,[13],inactive
same,AC50,[14],17.5 µM (active)
same,outcome,[15],inactive
same,outcome,[16],inactive
same,AC50,[17],66.8 µM (active)
same,outcome,[18],inactive
same,outcome,[19],inactive
O=[N+]([O-])c1ccccc1,outcome,[1],inactive
same,outcome,[3],inactive
same,outcome,[4],inactive
same,outcome,[5],inactive
same,outcome,[6],inactive
same,outcome,[7],inactive
same,outcome,[20],inactive
same,outcome,[9],inactive
same,outcome,[11],inactive
same,outcome,[12],inactive
same,outcome,[13],inactive
same,outcome,[14],inactive
same,outcome,[15],inactive
same,outcome,[16],inactive
same,outcome,[17],inactive
same,outcome,[18],inactive
same,outcome,[19],inactive
CCCCN(CCCC)N=O,outcome,[1],inactive
same,outcome,[2],inactive
same,outcome,[3],inactive
same,outcome,[4],inactive
same,outcome,[5],inactive
same,outcome,[6],inactive
same,outcome,[7],inactive
same,outcome,[8],inactive
same,outcome,[9],inactive
same,outcome,[11],inactive
same,AC50,[12],42.7 µM (active)
same,outcome,[14],inactive
same,outcome,[15],inactive
same,outcome,[16],inactive
same,outcome,[17],inactive
same,outcome,[18],inactive
same,outcome,[19],inactive
Nc1ccc2ccccc2c1,outcome,[1],inactive
same,outcome,[4],inactive
same,outcome,[5],inactive
same,outcome,[6],inactive
same,outcome,[7],inactive
same,outcome,[20],inactive
same,outcome,[8],inactive
same,outcome,[9],inactive
same,outcome,[11],inactive
same,outcome,[12],inactive
same,outcome,[14],inactive
same,outcome,[15],inactive
same,outcome,[16],inactive
same,outcome,[17],inactive
same,outcome,[18],inactive
same,outcome,[19],inactive
